Results reported in PubChem BioAssay (EPA / NIEHS).
Records with an inconclusive call do not appear. Calls of active or inactive are those of the source. Rule for the calls: active = hit-call score of the fitted dose curve at least 0.9, where 1 is the maximum; inconclusive = response in the unintended direction; inactive = score below 0.9.

Tests used:
[1] = target: Cellular tumor antigen p53 (Homo sapiens) (UniProt P04637); assay: TOX21_p53_BLA_p2_ratio: Tox21 HCT-116 p53 Agonism Beta-lactamase Assay, Ratio, Phase 2 (AID 2283592)
Cellular tumor antigen p53 (Homo sapiens), sequence (P04637 whole entry, looked up): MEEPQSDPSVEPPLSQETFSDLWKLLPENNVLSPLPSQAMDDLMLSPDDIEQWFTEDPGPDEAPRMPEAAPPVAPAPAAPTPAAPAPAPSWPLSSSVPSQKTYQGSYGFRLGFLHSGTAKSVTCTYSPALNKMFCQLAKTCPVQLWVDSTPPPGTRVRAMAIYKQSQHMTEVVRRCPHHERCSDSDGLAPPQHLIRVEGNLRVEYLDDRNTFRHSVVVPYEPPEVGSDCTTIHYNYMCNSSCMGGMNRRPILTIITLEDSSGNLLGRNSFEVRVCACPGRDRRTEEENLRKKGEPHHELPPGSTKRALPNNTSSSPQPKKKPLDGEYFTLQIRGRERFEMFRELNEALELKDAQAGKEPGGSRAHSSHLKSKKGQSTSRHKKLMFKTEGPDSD
Outline: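 HCT-116 cells with p53-responsive beta-lactamase reporter, 4000 cells/well, preincubated 5 h, then compound in DMSO (217-fold dilution) for 16 h at 37C. CCF4-AM substrate 2 h at room temperature; 460/530 nm emission ratio fitted upward versus DMSO.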

[2] = TOX21_p53_BLA_p3_viability: Viability Assessment in the Tox21 HCT-116 p53 Agonism Beta-lactamase Assay, Phase 3 (AID 2283593);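 note: cells exposed to compound for 16 h before reading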
Outline: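 HCT-116 cells (4000/well) rested 5 h at 37C, then got DMSO compounds by pin tool (217-fold dilution) for 16 h at 37C, 5% CO2. After the bla read, CellTiter-Glo was added and luminescence read at 30 min, room temperature.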

[3] = target: Cellular tumor antigen p53 (Homo sapiens) (UniProt P04637); assay: TOX21_p53_BLA_p3_ratio: Tox21 HCT-116 p53 Agonism Beta-lactamase Assay, Ratio, Phase 3 (AID 2283596)
Outline: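 HCT116 p53-bla cells (4000/well) given compound in DMSO (217-fold dilution) after 5 h, incubated 16 h at 37C. CCF4-AM substrate 2 h at room temperature; 460/530 nm emission ratio, gain fitted against DMSO.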

[4] = TOX21_p53_BLA_p4_viability: Viability Assessment in the Tox21 HCT-116 p53 Agonism Beta-lactamase Assay, Phase 4 (AID 2283597);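 note: hits lower the luminescence signal meaning cytotoxicity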
Outline: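 HCT-116 p53-bla cells, 4000/well, dosed after 5 h attachment and incubated 16 h at 37 °C, 5% CO2. Viability from CellTiter-Glo ATP luminescence after 30 min at room temperature, taken after the beta-lactamase read; loss of signal indicates cytotoxicity.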

[5] = target: Cellular tumor antigen p53 (Homo sapiens) (UniProt P04637); assay: TOX21_p53_BLA_p5_ratio: Tox21 HCT-116 p53 Agonism Beta-lactamase Assay, Ratio, Phase 5 (AID 2283599)
Outline: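 HCT-116 cells carrying a p53-inducible beta-lactamase reporter were seeded at 4000 cells/well and dosed after 5 h with compound in DMSO (217-fold dilution). After 16 h at 37C, CCF4-AM substrate was added for 2 h, and the 460/530 nm emission ratio was scored as gain-of-signal versus DMSO.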

[6] = TOX21_p53_BLA_p5_viability: Viability Assessment in the Tox21 HCT-116 p53 Agonism Beta-lactamase Assay, Phase 5 (AID 2283600)
Outline: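 HCT-116 p53 beta-lactamase reporter cells, 4000/well, were exposed to compound (pin transfer, 217-fold dilution) for 16 hours at 37C. Cellular ATP was read by CellTiter-Glo luminescence after 30 min at room temperature.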

[7] = target: Cellular tumor antigen p53 (Homo sapiens) (UniProt P04637); assay: TOX21_p53_BLA_p4_ratio: Tox21 HCT-116 p53 Agonism Beta-lactamase Assay, Ratio, Phase 4 (AID 2283601)
Outline: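 HCT116 cells carrying an inducible beta-lactamase reporter were plated at 4000 cells/well, rested 5 h, then exposed to compounds in DMSO (217-fold dilution) for 16 h at 37C. CCF4-AM substrate was loaded 2 h at room temperature; 460/530 nm emission ratio scored gain-of-signal versus DMSO.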

[8] = TOX21_p53_BLA_p2_viability: Viability Assessment in the Tox21 HCT-116 p53 Agonism Beta-lactamase Assay, Phase 2 (AID 2283591);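 note: compound exposure lasted 16 h at 37 °C; actives lower the ATP signal meaning cytotoxicity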
Outline: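 HCT-116 p53-bla cells (4000/well) rested 5 h at 37C, then received compounds in DMSO (217-fold dilution) for 16 h at 37C, 5% CO2. After the CCF4 read, CellTiter-Glo was added; ATP luminescence was read after 30 min at room temperature.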

THRA (gene 7067) = THRA (gene 7067) (UniProt P10827); assay: TOX21_TRA_COA_Antagonist_Followup_ratio: Tox21 Thyroid Hormone Receptor alpha Antagonism through Coactivator Recruitment Follow-Up Assay, Ratio (AID 2283953)
THRA (gene 7067), sequence (P10827 whole entry, looked up, the tested form may be a part): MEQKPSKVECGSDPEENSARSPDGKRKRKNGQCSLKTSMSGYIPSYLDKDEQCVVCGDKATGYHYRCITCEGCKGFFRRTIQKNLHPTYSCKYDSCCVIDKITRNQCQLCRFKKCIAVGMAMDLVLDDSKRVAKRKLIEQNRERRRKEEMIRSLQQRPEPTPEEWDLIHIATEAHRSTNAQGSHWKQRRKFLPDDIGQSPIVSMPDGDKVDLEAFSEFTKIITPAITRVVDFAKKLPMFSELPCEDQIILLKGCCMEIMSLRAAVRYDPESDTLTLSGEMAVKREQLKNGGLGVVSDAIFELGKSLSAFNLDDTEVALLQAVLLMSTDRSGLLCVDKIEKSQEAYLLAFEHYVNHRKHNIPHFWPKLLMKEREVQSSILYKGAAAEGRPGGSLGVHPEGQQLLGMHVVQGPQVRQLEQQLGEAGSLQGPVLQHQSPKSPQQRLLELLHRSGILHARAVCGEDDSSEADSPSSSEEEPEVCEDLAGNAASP
Outline: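 520:495 nm emission ratio (excitation 340 nm) reports fluorescein-SRC-2 peptide recruitment to GST-TRα LBD by TR-FRET with Tb anti-GST antibody. Values were normalized to DMSO (0%) and T3 control wells (100%); loss of signal indicated antagonism.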

[9] = TOX21_TRB_BLA_Antagonist_Followup_viability: Viability Assessment in the Tox21 Thyroid Hormone Receptor beta Antagonism Beta-lactamase (BLA) Follow-Up Assay (AID 2283961)
Outline: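 HEK293T cells with GAL4-human TRβ LBD and UAS-bla reporter, 3,000 cells/well in 2% charcoal-stripped FBS medium; 11-point concentrations in triplicate, 18 h at 37C. Viability from ATP by CellTiter-Glo luminescence, 30 min RT, same plates.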

[10] = target: Retinoic acid receptor RXR-alpha (Homo sapiens) (UniProt P19793); assay: TOX21_TR_RXR_BLA_Antagonist_Followup_ratio: Tox21 Thyroid Hormone Receptor beta Retinoid X Receptor alpha (RXRa) Antagonism Beta-lactamase (BLA) Follow-Up Assay, Ratio (AID 2283972)
Retinoic acid receptor RXR-alpha (Homo sapiens), sequence (P19793 whole entry, looked up): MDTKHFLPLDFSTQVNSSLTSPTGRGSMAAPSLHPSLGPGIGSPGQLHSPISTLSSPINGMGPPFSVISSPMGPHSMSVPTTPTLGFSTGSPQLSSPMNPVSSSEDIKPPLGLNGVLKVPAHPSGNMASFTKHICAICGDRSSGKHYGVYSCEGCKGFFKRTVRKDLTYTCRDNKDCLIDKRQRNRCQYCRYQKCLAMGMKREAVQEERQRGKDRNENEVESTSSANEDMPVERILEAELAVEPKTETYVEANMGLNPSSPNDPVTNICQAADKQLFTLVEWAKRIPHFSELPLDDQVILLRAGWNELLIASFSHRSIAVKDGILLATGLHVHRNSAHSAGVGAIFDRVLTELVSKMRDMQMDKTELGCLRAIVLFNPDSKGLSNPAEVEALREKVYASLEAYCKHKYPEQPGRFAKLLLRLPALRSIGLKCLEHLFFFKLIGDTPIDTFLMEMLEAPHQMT
Outline: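 RXRa-UAS-bla HEK293T cells, 2,500/well in phenol red-free DMEM with 2% charcoal-stripped FBS, 5 h attachment, then compounds (11 concentrations, triplicate) for 16 h at 37C; FRET-B/GCCF4-AM substrate 2 h RT; 460:530 nm ratio, loss of signal vs DMSO.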

[11] = TOX21_TR_RXR_BLA_Antagonist_Followup_viability: Viability Assessment in the Tox21 Thyroid Hormone Receptor beta Retinoid X Receptor alpha (RXRa) Antagonism Beta-lactamase (BLA) Follow-Up Assay (AID 2283979)
Outline: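 RXRa-UAS-bla HEK293T cells seeded 2,500/well in phenol red-free DMEM with 2% charcoal-stripped FBS, attached 5 h, then exposed to compounds at 11 concentrations in triplicate for 16 h at 37C/5% CO2. Viability read by CellTiter-Glo ATP luminescence; bidirectional fit versus DMSO.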

[12] = target: Thyroid hormone receptor alpha (Rattus norvegicus) + Thyroid hormone receptor beta (Rattus norvegicus) (UniProt P18113+P63059); assay: TOX21_TR_LUC_GH3_Antagonist_Followup: Tox21 GH3 Thyroid Hormone Receptor Antagonism Luciferase Follow-Up Assay (AID 2283942)
Outline: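 Rat pituitary GH3 cells with a TRα/TRβ-driven luciferase reporter, 5 h attachment, then 15 concentrations (92 uM to 5nM final) plus 1.0 nM T3 agonist, 24 h at 37C/5% CO2. ONE-Glo luminescence; signal change fitted against DMSO baseline.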

Measured: AC50

C=C[C@H]1CN2CC[C@H]1C[C@@H]2[C@@H](O)c1ccnc2ccccc12
inactive: [1] | [2] | [3] | [4] | [5] | [6] | [7]

CS(=O)(=O)Cl
inactive: [8] | [4] | [6] | [7]

O=C(Cl)c1ccccc1
inactive: [1] | [2] | [3] | [4] | [5] | [6] | [7]

S=C(SSC(=S)N1CCCCC1)N1CCCCC1
inactive: [1] | [2] | [3] | [4] | [5] | [6] | [7]

C[C@]12CC[C@H](O)C[C@H]1CC[C@@H]1[C@@H]2CC[C@]2(C)[C@@H](c3ccc(=O)oc3)C[C@H]3O[C@]132
inactive: [1] | [3] | [5] | [7]
active: [2] 0.978 µM | [4] 1.23 µM | [6] 1.04 µM

CCCSC(=O)Cl
inactive: [8] | [6] | [7]

BrCC(Br)(Br)Br
active: [1] 84.7 µM | [3] 13.1 µM
inactive: [2] | [4] | [5] | [6] | [7]

CCOC(=O)NC(C)(C)Cc1ccc(Cl)cc1
inactive: [1] | [2] | [3] | [4] | [5] | [6] | [7]

N[C@@H]1C[C@H]1c1ccccc1
inactive: [1] | [2] | [3] | [4] | [5]

O=c1oc2ccccc2c(O)c1Cc1c(O)c2ccccc2oc1=O
inactive: [6] | THRA (gene 7067) | [9] | [10] | [11]
active: [1] 6.79 µM | [2] 0.819 µM | [3] 1.07 µM | [4] 3.3 µM | [5] 3.93 µM | [7] 3.95 µM

CC1CN1 (stereo unspecified)
inactive: [1] | [2] | [3] | [4]

O=C1C=C2C=C[C@@H]3C[C@@]2(O1)[C@H]1CCCCN31
inactive: [1] | [2] | [3] | [4] | [5] | [6]

COC1=CC(=O)O[C@@H](/C=C/c2ccc3c(c2)OCO3)C1
inactive: [1] | [2] | [3] | [4] | [5] | [6] | [7] | [12] | [9] | [10] | [11]
